Records with an inconclusive call do not appear. Where a call stands in place of a potency, no number is given. Active and inactive are the calls of the source. Calls follow the shape of the full dose curve.
test: Cytotoxicity counterscreen for inhibitors of SARS-CoV-2 cell entry (AID 1645845); conditions: cell viability (SARS-CoV-2 entry assay cells); series mostly up to 57.1 µM; activity change, negative = cytotoxicity: at the top concentration; also: nearly all actives have a fitted effect of over 50% in size
How it was run: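 48 h compound treatment (after 1 h preincubation), HEK293-ACE2 cells, 37 C/5% CO2; ATP luminescence endpoint; normalized to cell wells and media blanks.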

Row | Structure (SMILES) | outcome | activity change, negative = cytotoxicity | Potency
1 | NCc1ccc(S(N)(=O)=O)cc1 | inactive | – | –
2 | N#Cc1ccc2c(c1)N(CCCN1CCC(O)CC1)c1ccccc1S2 | – | -26.9% (inactive) | –
3 | NC(=O)N1c2ccccc2C=Cc2ccccc21 | inactive | – | –
4 | O=P(O)(O)C(Sc1ccc(Cl)cc1)P(=O)(O)O | inactive [at 0.702 µM] | – | –
5 | CCCCCCCCCCC[C@@H](C[C@@H]1OC(=O)[C@H]1CCCCCC)OC(=O)[C@H](CC(C)C)NC=O | inactive | – | –
6 | CCCCCCNC(=O)n1cc(F)c(=O)[nH]c1=O | – | -15.5% (inactive) | –
7 | NS(=O)(=O)c1cc(-c2nn[nH]n2)c(NCc2cccs2)cc1Cl | – | -3.95% (inactive) | –
8 | CCOC(=O)c1ccccc1O | inactive | – | –
9 | Cc1nc2ccc(CN(C)c3ccc(C(=O)N[C@@H](CCC(=O)O)C(=O)O)s3)cc2c(=O)[nH]1 | – | – | inactive
10 | Cc1c(C)c2c(c(C)c1O)CCC(C)(COc1ccc(CC3SC(=O)NC3=O)cc1)O2 (stereo not drawn) | – | – | inactive
11 | COC(=O)C1=C(C)NC(C)=C(C(=O)OCC(C)=O)C1c1ccccc1[N+](=O)[O-] (stereo not drawn) | – | -15.5% (inactive) | –
12 | C=CCN1C[C@H](C(=O)N(CCCN(C)C)C(=O)NCC)C[C@@H]2c3cccc4[nH]cc(c34)C[C@H]21 | inactive | – | –
13 | CCc1cc(C(N)=S)ccn1 | – | – | inactive
14 | CCCCCN(CCCOC)C(=O)C(CCC(=O)O)NC(=O)c1ccc(Cl)c(Cl)c1 (stereo not drawn) | – | 1.95% (inactive) | –
15 | O=C(NC(Cc1cc(=O)[nH]c2ccccc12)C(=O)O)c1ccc(Cl)cc1 (stereo not drawn) | – | – | inactive
16 | C=CC1=C(C(=O)O)N2C(=O)[C@@H](NC(=O)/C(=N\O)c3csc(N)n3)[C@H]2SC1 (stereo in doubt) | – | -11.3% (inactive) | –
17 | CC(=O)CC(c1ccc([N+](=O)[O-])cc1)c1c(O)c2ccccc2oc1=O (stereo not drawn) | inactive | – | –
18 | CCN(CC)C(=O)/C(C#N)=C/c1cc(O)c(O)c([N+](=O)[O-])c1 | – | -2.36% (inactive) | –
19 | Nc1c(I)cc(I)c(C(=O)N(CCC(=O)O)c2ccccc2)c1I | inactive | – | –

Row | Structure (SMILES) | outcome | activity change, negative = cytotoxicity | Potency
20 | O=C(Oc1ccccc1)c1ccccc1O | inactive | – | –
21 | CC(=O)O[C@@H]1CC2C3CCc4cc(OC(=O)c5ccccc5)ccc4C3CCC2(C)[C@H]1OC(C)=O (stereo partly drawn) | inactive | – | –
22 | O=C(NCC(O)CO)c1c(I)c(C(=O)NCC(O)CO)c(I)c(N(CCO)C(=O)CO)c1I (stereo not drawn) | inactive | – | –
23 | OC[C@H]1O[C@@H](Oc2ccc(O)cc2)[C@H](O)[C@@H](O)[C@@H]1O | inactive | – | –
24 | c1ccc2c(c1)CCCC2C1=NCCN1 (stereo not drawn) | inactive | – | –
25 | CC(C)[C@H](N)C(=O)OCC(CO)OCn1cnc2c(=O)[nH]c(N)nc21 (stereo partly drawn) | inactive | – | –
26 | Cn1c(=O)c2[nH]c(Br)nc2n(C)c1=O | inactive | – | –
27 | Nc1ccn([C@@H]2O[C@H](CO)[C@@H](O)C2O)c(=O)n1 (stereo partly drawn) | – | -2.49% (inactive) | –
28 | O=C(O)Cc1sc(-c2ccccc2)nc1-c1ccc(Cl)cc1 | inactive | – | –
29 | CC(C)=CCC/C(C)=C/CC/C(C)=C/CCC(=O)OC/C=C(\C)CCC=C(C)C | – | -11.8% (inactive) | –
30 | CN(c1nccc(=O)[nH]1)C1CCN(c2nc3ccccc3n2Cc2ccc(F)cc2)CC1 | inactive | – | –
31 | CO[C@H]1C[C@@H]2CC[C@@H](C)[C@@](O)(O2)C(=O)C(=O)N2CCCC[C@@H]2C(=O)O[C@H]([C@@H](C)C[C@@H]2CC[C@H](O)[C@H](OC)C2)CC(=O)[C@H](C)C=C(C)[C@@H](O)[C@@H](OC)C(=O)[C@H](C)C[C@H](C)C=CC=CC=C1C | – | -23.9% (inactive) | –
32 | OC[C@H]1O[C@H](O[C@]2(CCl)O[C@H](CCl)[C@@H](O)[C@@H]2O)[C@H](O)[C@@H](O)[C@H]1Cl | inactive | – | –
33 | CC(=O)OC(C)OC(=O)C(C)c1ccc(-c2ccccc2)c(F)c1 (stereo not drawn) | inactive | – | –
34 | O=C(N[C@H](CO)[C@H](O)c1ccc([N+](=O)[O-])cc1)C(Cl)Cl | inactive | – | –
35 | N[C@@H](CCC(=O)N[C@@H](CS)C(=O)NCC(=O)O)C(=O)O | – | 3.86% [at 27.1 µM] (inactive) | –
36 | COc1c(N2C[C@@H]3CCCN[C@@H]3C2)c(F)cc2c(=O)c(C(=O)O)cn(C3CC3)c12 | inactive | – | –
37 | CC(C)NCC(O)c1ccc(NS(C)(=O)=O)cc1 (stereo not drawn) | – | – | inactive
38 | Nc1nc(Cl)nc2c1ncn2[C@H]1C[C@H](O)[C@@H](CO)O1 | – | -13.8% (inactive) | –
